# Out of some 2,000 compounds screened, about 110 (5.5%) showed an effect of 50% or more. Many of the other results were omitted from the sample, so strong results are more common in it than they were.
# Molecular target: Genome polyprotein (dengue virus type 2) (UniProt P29990)
# [1] = Thailand/16681/1984, Concentration 25.0 uM, Number of replicates 1.0
compound,measurement,setting,value
O=Cc1ccc(N2CCC(C(=O)NCc3ccccc3Br)CC2)cc1,inhibition,[1],12.3%
O=Cc1ccc(N2CCC(C(=O)NCc3ccc4ccccc4n3)CC2)cc1,inhibition,[1],12.8%
Cc1nc(C2CCN(Cc3c[nH]c4ccccc34)CC2)sc1C(=O)O,inhibition,"Thailand/16681/1984, Concentration 49.5 uM, Number of replicates 2.0, Standard deviation 2.532196482700825 %",-7.37%
same,inhibition,"Thailand/16681/1984, Concentration 99.01 uM, Number of replicates 2.0, Standard deviation 0.1962596660766768 %",-5.26%
same,inhibition,"Thailand/16681/1984, Concentration 198.0 uM, Number of replicates 2.0, Standard deviation 1.7247831523377455 %",-1.52%
COC(=O)c1cncc(C(=O)Nc2ccncc2C)c1,inhibition,"Thailand/16681/1984, Concentration 49.5 uM, Number of replicates 2.0, Standard deviation 6.3209660189886 %",2.4%
same,inhibition,"Thailand/16681/1984, Concentration 99.01 uM, Number of replicates 2.0, Standard deviation 0.9582277355643998 %",-1.8%
same,inhibition,"Thailand/16681/1984, Concentration 198.0 uM, Number of replicates 2.0, Standard deviation 0.7051109593221626 %",-2.38%
Cc1cc(S(=O)(=O)NCCNC(=O)c2ccc(O)c(NC(=O)c3ccncc3F)c2C)c(C)s1,inhibition,"Thailand/16681/1984, Concentration 49.5 uM, Number of replicates 2.0, Standard deviation 0.0696651159595359 %",-1.95%
same,inhibition,"Thailand/16681/1984, Concentration 99.01 uM, Number of replicates 2.0, Standard deviation 0.12517951182523615 %",-1.5%
same,inhibition,"Thailand/16681/1984, Concentration 198.0 uM, Number of replicates 2.0, Standard deviation 0.5034395957498385 %",0.045%
COc1ccc(CN(C)C(=O)C2CCN(c3ccc(C=O)cc3)CC2)c(OC)c1,inhibition,[1],14%
NC(=O)c1c(NC(=O)C2CCN(c3ccc(C=O)cc3)CC2)sc2c1CCCC2,inhibition,[1],38.6%
CCn1cc(S(=O)(=O)Nc2ccc(Cl)cc2C(=O)NC)cn1,inhibition,"Thailand/16681/1984, Concentration 49.5 uM, Number of replicates 2.0, Standard deviation 0.5029835247021022 %",-6.21%
C[C@@H](c1ccccc1)N(C(=O)C1CCN(c2ccc(C=O)cc2)CC1)[C@@H](C)c1ccccc1,inhibition,[1],15.2%
CC1(C)Cc2sc(NC(=O)Cc3ccc(S(N)(=O)=O)cc3)c(C#N)c2CN1CC1CCCCC1,inhibition,"Thailand/16681/1984, Concentration 49.5 uM, Number of replicates 2.0, Standard deviation 0.009484052439315419 %",8.25%
same,inhibition,"Thailand/16681/1984, Concentration 99.01 uM, Number of replicates 2.0, Standard deviation 0.7150155530159198 %",14.5%
same,inhibition,"Thailand/16681/1984, Concentration 198.0 uM, Number of replicates 2.0, Standard deviation 0.2762742778628508 %",23.9%
Cc1cc(CO)c2cccc(CC(=O)NCc3sccc3C)c2n1,inhibition,"Thailand/16681/1984, Concentration 49.95 uM, Number of replicates 2.0, Standard deviation 0.3413314788746907 %",44%
same,inhibition,"Thailand/16681/1984, Concentration 99.9 uM, Number of replicates 2.0, Standard deviation 0.321257440691134 %",63.7%
Cc1cc(CO)c2cccc(Cc3ccccc3C(=O)NCc3ccc(S(N)(=O)=O)cc3)c2n1,inhibition,"Thailand/16681/1984, Concentration 49.95 uM, Number of replicates 2.0, Standard deviation 1.5695359944911405 %",4.94%
same,inhibition,"Thailand/16681/1984, Concentration 99.9 uM, Number of replicates 2.0, Standard deviation 2.135114838489864 %",9.8%
Cc1cc(CO)c2cccc(Cc3ccccc3C(=O)NCc3sccc3C)c2n1,inhibition,"Thailand/16681/1984, Concentration 49.95 uM, Number of replicates 2.0, Standard deviation 0.661878407993628 %",1.17%
same,inhibition,"Thailand/16681/1984, Concentration 99.9 uM, Number of replicates 2.0, Standard deviation 2.367239112425795 %",7.83%
Cc1cc(N)cc(CNC(=O)c2ccccc2Cc2cccc3c(CO)cc(C)nc23)c1,inhibition,"Thailand/16681/1984, Concentration 49.95 uM, Number of replicates 2.0, Standard deviation 1.0161746789387547 %",47.1%
same,inhibition,"Thailand/16681/1984, Concentration 99.9 uM, Number of replicates 2.0, Standard deviation 1.7549489162224476 %",74.7%
Cc1cc(CO)c2cccc(Cc3ccccc3C(=O)NCc3ccc(C(N)=O)cc3)c2n1,inhibition,"Thailand/16681/1984, Concentration 49.95 uM, Number of replicates 2.0, Standard deviation 0.2888981019288338 %",2.07%
same,inhibition,"Thailand/16681/1984, Concentration 99.9 uM, Number of replicates 2.0, Standard deviation 0.18972386998439544 %",5.84%
Cc1cc(CO)c2cccc(Cc3cccc(C(=O)NCc4sccc4C)c3)c2n1,inhibition,"Thailand/16681/1984, Concentration 49.95 uM, Number of replicates 2.0, Standard deviation 0.7466793423372446 %",1.25%
same,inhibition,"Thailand/16681/1984, Concentration 99.9 uM, Number of replicates 2.0, Standard deviation 0.16169689007422708 %",23.8%
CC(C)NC(=O)CN1CCN(C(=O)C2CCN(c3ccc(C=O)cc3)CC2)CC1,inhibition,[1],11.2%
Cc1cn2nnc(C(=O)N3CCC[C@H](c4nc(=O)[nH][nH]4)C3)c2c(=O)[nH]1,inhibition,"Thailand/16681/1984, Concentration 49.5 uM, Number of replicates 2.0, Standard deviation 1.1306810071407891 %",-1.83%
same,inhibition,"Thailand/16681/1984, Concentration 99.01 uM, Number of replicates 2.0, Standard deviation 1.1436614778388714 %",-1.38%
same,inhibition,"Thailand/16681/1984, Concentration 198.0 uM, Number of replicates 2.0, Standard deviation 0.31245549284811885 %",-1.83%
Cc1cc(CO)c2cccc(Cc3cccc(C(=O)N[C@H]4C[C@@H](O)C4)c3)c2n1,inhibition,"Thailand/16681/1984, Concentration 49.95 uM, Number of replicates 2.0, Standard deviation 0.3715430142368757 %",6.97%
same,inhibition,"Thailand/16681/1984, Concentration 99.9 uM, Number of replicates 2.0, Standard deviation 0.8666943057865014 %",29.2%
Cc1cc(CO)c2cccc(C[C@H](NC(=O)c3cc(C(F)F)nn3C)C(=O)O)c2n1,inhibition,"Thailand/16681/1984, Concentration 49.95 uM, Number of replicates 2.0, Standard deviation 1.4383595761786832 %",1.98%
same,inhibition,"Thailand/16681/1984, Concentration 99.9 uM, Number of replicates 2.0, Standard deviation 0.48778570830386186 %",5.89%
Cc1nc(N)c2cccc(Cl)c2n1,inhibition,"Thailand/16681/1984, Concentration 49.95 uM, Number of replicates 2.0, Standard deviation 5.075529174302592 %",-8.29%
same,inhibition,"Thailand/16681/1984, Concentration 99.9 uM, Number of replicates 2.0, Standard deviation 2.1313934403537464 %",-8.87%
COc1ccccc1N1CCN(C(=O)C2CCN(c3ccc(C=O)cc3)CC2)CC1,inhibition,[1],12.1%
N[C@@H]1CCCC[C@H]1C(=O)Nc1cccc2cccnc12,inhibition,"Thailand/16681/1984, Concentration 49.95 uM, Number of replicates 2.0, Standard deviation 3.2838754106489776 %",-8.7%
same,inhibition,"Thailand/16681/1984, Concentration 99.9 uM, Number of replicates 2.0, Standard deviation 3.148144351005342 %",-7.2%
O=C(Nc1cccc2cccnc12)C1CCNCC1,inhibition,"Thailand/16681/1984, Concentration 49.95 uM, Number of replicates 2.0, Standard deviation 0.4211783883506398 %",-0.871%
same,inhibition,"Thailand/16681/1984, Concentration 99.9 uM, Number of replicates 2.0, Standard deviation 1.2273405052219766 %",51.5%
NCCC(=O)Nc1cccc2cccnc12,inhibition,"Thailand/16681/1984, Concentration 49.95 uM, Number of replicates 2.0, Standard deviation 1.674842930068702 %",-9.45%
same,inhibition,"Thailand/16681/1984, Concentration 99.9 uM, Number of replicates 2.0, Standard deviation 2.956474982493684 %",-7.49%
Nc1nccc2cc(Br)ccc12,inhibition,"Thailand/16681/1984, Concentration 49.95 uM, Number of replicates 2.0, Standard deviation 5.1898726049351325 %",-2.94%
same,inhibition,"Thailand/16681/1984, Concentration 99.9 uM, Number of replicates 2.0, Standard deviation 6.552121336877266 %",-2.95%
COc1ccc(Cl)c2sc(NC(=O)c3ccccc3NS(=O)(=O)c3ccc(Cl)cc3)nc12,inhibition,"Thailand/16681/1984, Concentration 198.0 uM, Number of replicates 2.0, Standard deviation 9.166560145189157 %",8.28%
CC(C)Nc1nc2ccc(C(=O)Nc3nnc4cccnn34)cc2[nH]1,inhibition,"Thailand/16681/1984, Concentration 49.5 uM, Number of replicates 2.0, Standard deviation 0.47864102228875616 %",-2.54%
same,inhibition,"Thailand/16681/1984, Concentration 99.01 uM, Number of replicates 2.0, Standard deviation 0.9476878624230379 %",-0.35%
same,inhibition,"Thailand/16681/1984, Concentration 198.0 uM, Number of replicates 2.0, Standard deviation 0.5058242222917364 %",4.68%
Cc1cc(CO)c2cccc(Cc3cccc(NC(=O)CNC4CC4)c3)c2n1,inhibition,"Thailand/16681/1984, Concentration 49.95 uM, Number of replicates 2.0, Standard deviation 1.5245757174015988 %",0.182%
same,inhibition,"Thailand/16681/1984, Concentration 99.9 uM, Number of replicates 2.0, Standard deviation 1.8285218036822166 %",7.46%
Cc1cc(CO)c2cccc(Cc3cccc(NC(=O)C[C@H]4CCCN4)c3)c2n1,inhibition,"Thailand/16681/1984, Concentration 49.95 uM, Number of replicates 2.0, Standard deviation 0.1263380443971036 %",-4.58%
same,inhibition,"Thailand/16681/1984, Concentration 99.9 uM, Number of replicates 2.0, Standard deviation 0.8674748654209231 %",-4.17%
Cc1cc(CO)c2cccc(Cc3ccccc3NC(=O)Cc3c(C)c4c(=O)[nH]n(C)c4[nH]c3=O)c2n1,inhibition,"Thailand/16681/1984, Concentration 49.95 uM, Number of replicates 2.0, Standard deviation 2.5458058686723866 %",22.5%
same,inhibition,"Thailand/16681/1984, Concentration 99.9 uM, Number of replicates 2.0, Standard deviation 1.6741240734205003 %",45.5%
Cc1cc(CO)c2cccc(NC(=O)C[C@H]3CCCN3)c2n1,inhibition,"Thailand/16681/1984, Concentration 49.95 uM, Number of replicates 2.0, Standard deviation 1.87682580099837 %",7.72%
same,inhibition,"Thailand/16681/1984, Concentration 99.9 uM, Number of replicates 2.0, Standard deviation 2.520000533440925 %",13.9%

# Source: ChEMBL document CHEMBL5606460, “ASAP - DENV-2 NS2B-NS3 protease fluorescence single point” (2024)
